Laboratory results: PubChem BioAssay AID588689 (Southern Research Specialized Biocontainment Screening …, 2011)
About 1,000 (0.29%) of roughly 340,000 compounds were called active. Cut-off read from the data, not from the text of the source: inconclusive = inhibition above about 29% without an active follow-up result; inactive = below that. The list is a sample of the results. Measured potencies and affinities stand elsewhere.

Target: Genome polyprotein (Dengue virus type 2 (strain 16681-PDK53)) (UniProt P29991)
Experiment: flavivirus cap methylation enzyme inhibition – biochemical, confirmation dose response, primary screen (AID 588689)
Conditions: Dengue-2 NS5 methyltransferase capping enzyme assay, at 25 µM, stronger effect = higher value
[1] = measured here: pilot screen replicate inhibition

Compound | inhibition | inhibition [1]
Cc1[nH][nH]c(=O)c1C(c1ccc(-c2ccccc2C(=O)O)o1)c1c(C)[nH][nH]c1=O | 39% (inactive) | 
Cc1[nH][nH]c(=O)c1C(c1ccc(-c2cccc(C(=O)O)c2)o1)c1c(C)[nH][nH]c1=O | 21.1% (inactive) | 
Cc1cc(S(=O)(=O)N2CCCOC2CNC(=O)C(=O)NCCc2ccco2)ccc1F (centres undefined) | 0.64% (inactive) | 
COc1ccccc1OCCNC(=O)C(CCSC)NS(=O)(=O)c1ccccc1F (centres undefined) | -7.2% (inactive) | 
CC(Oc1ccccc1)C(=O)NNS(=O)(=O)c1ccc([N+](=O)[O-])cc1 (centres undefined) | -1.92% (inactive) | 
COc1ccc(-n2c(SCC(=O)Nc3cc(C)on3)nc3ccc(O)cc3c2=O)cc1OC | -6.42% (inactive) | 
O=[N+]([O-])c1cccc(/C=N/N=C\c2ccccc2)c1 | -0.78% (inactive) | 
O=C1NC(=S)N/C1=C/c1cccc([N+](=O)[O-])c1 | 1.48% (inactive) | 
O=C(O)c1cc(NCc2c(F)cccc2Cl)ccc1N1CCOCC1 | -2.05% (inactive) | 
NS(=O)(=O)c1ccc(NCc2c(F)cccc2Cl)cc1 | 4.17% (inactive) | 
CN1CCC(=NNC(=O)c2ccco2)CC1 | 17.7% (inactive) | 
Cc1ccccc1C(=O)NC(=S)Nc1ccc2[nH]c(=O)[nH]c2c1 | -1.8% (inactive) | 
C[C@H](CO)N1C[C@H](C)[C@@H](CN(C)S(=O)(=O)c2ccc(F)cc2)Oc2ccc(NS(=O)(=O)c3ccccc3)cc2C1=O | 0.4% (inactive) | 
Cc1c(N=C2C(=O)Nc3ccccc32)c(=O)n(-c2ccccc2)n1C | 2.78% (inactive) | 
CC1=CC(=Nc2c(C)n(C)n(-c3ccccc3)c2=O)C=C(C)C1=O | 2.89% (inactive) | 
CCC(C)C1=CC(=Nc2c(C)n(C)n(-c3ccccc3)c2=O)C=C(C(C)CC)C1=O (centres undefined) | 4.41% (inactive) | 
Cc1c(N=c2scc(-c3ccccc3)n2C)c(=O)n(-c2ccccc2)n1C | -7.91% (inactive) | 
CCC1CCCCN1C(=O)COc1ccc(S(=O)(=O)N2CCOCC2)cc1Cl (centres undefined) | -7.51% (inactive) | 
CCOC(=O)c1c(-c2ccccc2)oc2ccc(OCC(=O)O)cc12 | -1.55% (inactive) | 
CC1CCCCC1NC(=O)c1nnc(Cc2ccc(Cl)cc2)o1 (centres undefined) | -2.17% (inactive) | 
Cc1cc(-n2c(C)cc(C(=O)CSc3nncn3C(C)C)c2C)no1 | -1.44% (inactive) | 
COC(=O)c1ccc([C@H](NC(=O)c2ccco2)[C@]2(C)C[C@H]2C2CCCCC2)cc1 | -7.21% (inactive) | 
COc1ccc(C(=O)c2ccc(N3CCN(C(=O)c4ccc(F)cc4)CC3)c(F)c2)cc1Br | 4.82% (inactive) | 

Compound | inhibition | inhibition [1]
O=C1Oc2ccccc2C(=O)/C1=C\N1CCN(c2ccccc2)CC1 | -8.28% (inactive) | 
Cc1ccccc1/C=C1\Oc2ccccc2C1=O | 1.3% (inactive) | 
Cc1cc(C(=O)NNC(=O)c2c(-c3c(Cl)cccc3Cl)noc2C)no1 | 0% (inactive) | 
CCc1ccc(OCC(O)CN2CCN(c3ccc(OC)cc3)CC2)cc1 (centres undefined) | -3.27% (inactive) | 
O=C(c1ccccc1)c1ccc(Oc2ccc(C(=O)O)c(C(=O)O)c2)cc1 | 2.64% (inactive) | -1.5%
CC(C)(C)C(=O)Nc1ccc(C(=O)Nc2cccc(Oc3ccc(C(=O)O)c(C(=O)O)c3)c2)cc1 | 9.79% (inactive) | -1.52%
COc1cc(-c2nc3ccccn3c2/N=C/c2ccc(F)cc2)ccc1O | -1.47% (inactive) | 
O=C(c1ccc2c3c(cccc13)CC2)C1CCCN(Cc2cccnc2)C1 (centres undefined) | -8.53% (inactive) | 
O=C(c1ccc2c3c(cccc13)CC2)C1CCCN(Cc2ccncc2)C1 (centres undefined) | -3.47% (inactive) | 
O=C(NCCO)C(=O)NCC(c1cccs1)S(=O)(=O)c1ccc(F)cc1 (centres undefined) | 0% (inactive) | 
CC(C)C[C@@H](CNC(=O)OC(C)(C)C)NC(=O)c1nc[nH]c1C(=O)N[C@@H](CC(C)C)C(=O)CNC[C@H](CC(C)C)NC(=O)c1nc[nH]c1C(=O)N[C@@H](Cc1c[nH]c2ccccc12)C(=O)OC(C)(C)C | -7.03% (inactive) | 
CC1(C)CC(=O)C=C(C(=O)N2CCCC(C(=O)c3cc(F)ccc3F)C2)O1 (centres undefined) | -6.28% (inactive) | 
CCN(C1CCCCC1)S(=O)(=O)CCNC(=O)c1ccc2c(c1)OCO2 | -2.2% (inactive) | 
Cc1ccn(-c2cc(O)c(-n3ccc(C)n3)cc2O)n1 | -6.11% (inactive) | 
c1ccc2c(-n3cccn3)cccc2c1 | -11.8% (inactive) | 
CCOc1ccccc1C(=O)OCC(=O)Nc1ccc(OC(F)F)cc1 | 0.68% (inactive) | -8.52%
COc1ccc(/C=C2\SC(=S)N(NS(=O)(=O)c3ccc(C)cc3)C2=O)c(OC)c1 | 16.5% (inactive) | 
COc1ccc(OC)c(/C=C2\SC(=S)N(NS(=O)(=O)c3ccccc3)C2=O)c1 | 43.4% (inactive) | 
COc1ccccc1/C=C1\SC(=S)N(Nc2nc(C)cc(C)n2)C1=O | 7.21% (inactive) | 
COc1ccccc1/C=C1\SC(=S)N(N2C(=O)CCCC2=O)C1=O | 0% (inactive) | 
Cc1cc2cc(C#N)c(SCC(=O)Nc3nonc3C)nc2cc1C | 3.66% (inactive) | 
O=C(CSc1nnc2ccccn12)NC(=O)c1cccc([N+](=O)[O-])c1 | -2.72% (inactive) | 
Cc1nc(NN)nc(NCc2ccccc2)n1 | -1.54% (inactive) | 

Compound | inhibition | inhibition [1]
CC[C@H]1c2[nH]c3ccccc3c2C[C@@H]2C(=O)N(c3ccc(F)cc3)C(=O)N21 | 0% (inactive) | 
Cc1ccc(C(=O)NNC(=O)C2CSC3(C)CCC(=O)N23)cc1 (centres undefined) | 5.19% (inactive) | 
Cc1cc(=O)[nH]c(SCC(=O)Nc2nnc(SCc3ccccc3)s2)n1 | -1.48% (inactive) | 
CC(=O)Nc1c(O)nc(SCC(=O)Nc2nnc(SCc3ccccc3)s2)[nH]c1=O | 3.91% (inactive) | 
COc1cccc(CN2CCNC(=O)C2CC(=O)NCCc2ccccn2)c1 (centres undefined) | -3.12% (inactive) | 
Cc1occc1C(=O)Nc1cnn(CCCC(=O)O)c1 | 0.32% (inactive) | 
O=C(CC(=O)NN=C1CCCCCC1)NCc1cccnc1 | -7.12% (inactive) | 
COc1cc(/C=C2/SC(=S)N(CC(=O)O)C2=O)ccc1OC(=O)c1ccco1 | -8.15% (inactive) | 
COc1cc(/C=C2\SC(=S)N(CC(=O)O)C2=O)ccc1OC(=O)c1ccco1 | -6.52% (inactive) | 
CCOc1cc(/C=C2/SC(=S)N(Cc3ccccc3)C2=O)ccc1O | -16.7% (inactive) | 
CCOc1ccc(/C=C2\SC(=S)N(CCC(=O)O)C2=O)cc1 | 10.9% (inactive) | 
CCn1c(O)c(/C=C2\C=NN=C2c2ccccc2)sc1=S | 1.56% (inactive) | 
Cc1ccc(C2=NN(C(=O)CCC(=O)O)C(c3ccc4c(c3)OCO4)C2)cc1 (centres undefined) | -1.55% (inactive) | 
COc1ccc(CNC(=O)CN(Cc2ccccc2F)C(=O)c2csnn2)cc1 | -7.27% (inactive) | 
CCc1cccc2c1NC(=O)C21N2CCCC2C(C(=O)c2ccc3ccccc3c2)C12C(=O)Nc1ccccc12 (centres undefined) | -10.4% (inactive) | 
Cc1c(Cl)cccc1NC(=O)CC1Sc2ccccc2NC1=O (centres undefined) | -2.59% (inactive) | 
O=C(O)c1ccc(C(=O)C(=O)c2ccccc2)cc1 | -3.83% (inactive) | 
CCN(CC)c1ccc(C(=O)O)cc1 | -2.67% (inactive) | 
O=C(Oc1ccc(/C=N/NC(=O)c2ccccn2)cc1)c1cccc(F)c1 | 0.65% (inactive) | 
O=S(=O)(c1ccccc1)c1nc(-c2ccc(F)cc2)oc1NCC1CCCO1 (centres undefined) | -1.48% (inactive) | 
CC(C)NC(=O)C(=O)Nc1ccc2c(c1)N(S(=O)(=O)c1cccs1)CCC2 | 2.2% (inactive) | 
CCn1c(-c2ccco2)nc2ccccc21 | -5.14% (inactive) | 
c1coc(Cn2c(-c3ccco3)nc3ccccc32)c1 | -8.81% (inactive) | 

Compound | inhibition | inhibition [1]
O=C(CCc1nc(-c2ccc(Cl)cc2)no1)NCc1ccccc1CN1CCOCC1 | 1.12% (inactive) | 
CN(C)c1ccc(/C=C(\C#N)C(=O)c2ccccc2)cc1 | -80.6% (inactive) | 
O=C(C=Cc1cccc(Cl)c1)c1ccccc1 | -41.2% (inactive) | 
CNC(=S)N(CCN(C)C)Cc1cc2cc3c(cc2[nH]c1=O)OCO3 | -3.53% (inactive) | 
Cn1c(=O)cc(N)n(-c2ccccc2)c1=O | 1.3% (inactive) | 
O=C1c2ccccc2COc2ccc(O)cc21 | 4% (inactive) | 
Cc1ccnc(N2CCC(C(=O)Nc3ccc4c(c3)CCC4)CC2)n1 | -1.37% (inactive) | -2.12%
CCc1nnc(NC(=O)CSc2nc(-c3ccc(OC)cc3)ns2)s1 | -9.71% (inactive) | 
CN(C)c1ccc(C(=O)c2ccccc2C(=O)O)c(O)c1 | -0.81% (inactive) | 
CCN(CC)c1ccc(C(=O)c2ccccc2C(=O)O)c(O)c1 | 8.17% (inactive) | 6.25%
Cc1nc(N)nc(N(C)c2ccccc2)c1Br | 3.09% (inactive) | 
O=C(COC(=O)C1CCN(S(=O)(=O)c2cccc3cccnc23)CC1)c1ccc([N+](=O)[O-])cc1 | -7.6% (inactive) | 
O=S(=O)(Cc1ccccc1)N1CCN(Cc2ccc(F)cc2Cl)CC1 | -4.55% (inactive) | 
COc1ccc(C(c2c(C)n(C)n(-c3ccccc3)c2=O)c2c(C)n(C)n(-c3ccccc3)c2=O)cc1OC | -2.72% (inactive) | 
COc1cc(C(c2c(C)[nH][nH]c2=O)c2c(C)[nH][nH]c2=O)cc(OC)c1OC | 1.7% (inactive) | 
COc1ccc(N=C(c2ccccc2)c2c(C)[nH]n(-c3ccccc3)c2=O)c(OC)c1 | -10.3% (inactive) | 
COc1ccc(C(C[N+](=O)[O-])c2c(C)[nH]n(-c3ccccc3)c2=O)cc1 (centres undefined) | -13.7% (inactive) | 
Nc1nccc(/C=C/c2c(Cl)cccc2Cl)n1 | -5.43% (inactive) | 
Cn1c(=O)c2c(SCc3ccccc3)nc(C3CC3)nc2n(C)c1=O | -11.1% (inactive) | 
CC(C)(C)OC(=O)C[C@H]1C/C=C\C[C@@H](CC(=O)N(CCO)Cc2ccccc2)C(=O)N[C@@H](Cc2ccccc2)COC1=O | 1.65% (inactive) | 
